“And” between values parts separate entries of the source, which are not always exact repeats. Equal values may be shown once. Inconclusive results are not listed. The source made the active and inactive calls. Unless noted, the call rests on the fitted dose curve.

The record followed here is PubChem BioAssay (Tox21).

Assay [1] in a line: Nuclear factor erythroid 2-related factor 2/antioxidant responsive element (Nrf2/ARE) small molecule agonists: qHTS cell viability counter screen in human keratinocytes (AID 1919968; active means well fitted cell-killing curve with a large enough effect in the repeat runs; further: nearly all actives have a fitted effect of over 55% in size). Summed up:
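KeratinoSens cells (HaCaT keratinocytes stably carrying an ARE-luciferase reporter) were seeded at 1,500 cells/well and rested 5 h at 37 C/5% CO2. They were then exposed to compounds in DMSO for 23 h. Viability was read by CellTiter-Fluor fluorescence after 1 h.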

The nature of assay [2]: Nuclear factor erythroid 2-related factor 2/antioxidant responsive element (Nrf2/ARE) small molecule agonists: luciferase reporter gene qHTS assay in human keratinocytes (AID 1919969). Further: nearly all actives have a fitted effect of over 35% in size. Further: potency means the concentration at half of the fitted maximal effect.
Assay [3] deals with Gonadotropin-releasing hormone receptor (Homo sapiens) (UniProt P30968). The assay can be described thus: Human gonadotropin-releasing hormone receptor (GnRHR) small molecule agonists, calcium flux assay in GnRHR-HEK293 cells (AID 1920063). Further: nearly all actives have a fitted effect of over 35% in size. Summed up:
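HEK293 cells stably expressing human GnRHR were plated 18 h at 37 °C, loaded with calcium dye 1 h at 37 °C, then given compound in agonist mode; fluorescence (Ex/Em 480/540) read kinetically for 3 min at 1 s intervals.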

Assay [4] is described as follows: p53 small molecule agonists, cell-based qHTS assay with human liver microsomes (AID 1963577).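 Further: p53 response element beta-lactamase reporter cells with liver microsomes plus NADPH.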 The procedure, abridged: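 p53RE-bla cells; 5 h settle, 37 C/5% CO2; cpd + HLM 0.5 mg/mL + NADPH 0.5 mg/mL (final); 16 h 37 C; LiveBLAzer 2 h RT dark; fluorescence readout.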
A short description of assay [5]: p53 small molecule agonists, cell-based qHTS assay with human liver microsomes: qHTS cell viability counter screen (AID 1963579). Further: nearly all actives have a fitted effect of over 45% in size. The procedure, abridged: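 Luminescent CellTiter-Glo read-out, 30 min at room temperature, gauged cytotoxicity in p53RE-bla cells exposed 16 h at 37 C to DMSO-dissolved compounds with metabolic activation by human liver microsomes and NADPH, each 0.5 mg/mL final.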

Assay [6] is described as follows: p53 small molecule agonists, cell-based qHTS assay with rat liver microsomes: qHTS cell viability counter screen (AID 1963580). Further: nearly all actives have a fitted effect of over 45% in size. The procedure, abridged: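 p53RE-bla HCT-116 cells were exposed 16 h at 37 C to compounds with rat liver microsomes (0.5 mg/mL) and NADPH (0.5 mg/mL). Viability was measured in the same wells as ATP content by CellTiter-Glo luminescence.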

The nature of assay [7]: p53 small molecule agonists, cell-based qHTS assay: qHTS cell viability counter screen (AID 1963581). Further: nearly all actives have a fitted effect of over 45% in size. Summed up:
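p53RE-bla HCT-116 cells were exposed to compounds for 16 h at 37 C; after the beta-lactamase FRET read in the same wells, CellTiter-Glo was added and luminescence (intracellular ATP) read after 30 min at room temperature.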

Assay [8] in a line: p53 small molecule agonists, cell-based qHTS assay (AID 1963582; active means well fitted activation curve with a large enough effect in the signal ratio in the repeat runs, not every such curve was filed as active; the % refers to the signal ratio). The procedure, abridged: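 p53RE-bla beta-lactamase reporter cells rested 5 h at 37 C/5% CO2, then received compounds in DMSO by pin transfer and were incubated 16 h at 37 C. LiveBLAzer B/G FRET substrate was loaded for 2 h at room temperature before fluorescence reading.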
The target in assay [9] is 5-hydroxytryptamine receptor 2A (Homo sapiens) (UniProt P28223). The assay can be described thus: 5-hydroxytryptamine receptor 2A (HTR2A) small molecule antagonists, cell-based qHTS assay (AID 1963586). Further: nearly all actives have a fitted effect of over 45% in size. The procedure, abridged:
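Antagonist-mode intracellular calcium assay: DOI (4 nM) added after 5 min compound pre-incubation at room temperature to dye-loaded HTR2A-CHO cells. Fluorescence followed for 3 min, sampled every second.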

For assay [10] the target is unchanged. The assay can be described thus: 5-hydroxytryptamine receptor 2A (HTR2A) small molecule agonists, cell-based qHTS assay (AID 1963587). Further: nearly all actives have a fitted effect of over 30% in size. Summed up:
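CHO cells stably expressing human HTR2A, plated 18 h, loaded with calcium dye 1 h at 37 C. Agonist mode: compounds added and intracellular calcium fluorescence recorded kinetically for 2 min at 1 sec intervals.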

Assay [11] has as its target Muscarinic acetylcholine receptor M1 (Homo sapiens) (UniProt P11229). The assay can be described thus: Cholinergic receptor muscarinic 1 (CHRM1) small molecule antagonists, cell-based qHTS assay (AID 1963588). Further: nearly all actives have a fitted effect of over 40% in size. Summed up:
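CHRM1-CHO calcium-flux assay, antagonist mode. Cells were seeded 18 h, dye-loaded 1 h at 37 C and given compound for 5 min at RT, then acetylcholine was added at 50nM. FDSS fluorescence was read 3 min; 15 concentrations, three runs.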

For assay [12] the target is unchanged. The assay can be described thus: Cholinergic receptor muscarinic 1 (CHRM1) small molecule agonists, cell-based qHTS assay (AID 1963589). Further: nearly all actives have a fitted effect of over 35% in size. Summed up: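 CHO cells stably expressing human CHRM1, seeded 18 h at 37 C/5% CO2, dye-loaded 1 h at 37 C, then given compound in agonist mode; intracellular calcium fluorescence read kinetically at 1 s intervals. Fifteen concentrations, three independent runs.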

Assay [13] can be described thus: cAMP Responsive Elements (CRE) small molecule agonists, cell-based qHTS assay (AID 1963590). Summed up:
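CRE-bla HEK 293T cells in DMEM with 10% dialyzed FBS, NEAA, pyruvate and 25 mM HEPES were plated 18 h at 37 C/5% CO2, then exposed to compounds in DMSO for 3 h before LiveBLAzer B/G FRET substrate addition.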

A short description of assay [14]: cAMP Responsive Elements (CRE) small molecule antagonists, cell-based qHTS assay (AID 1963591; active means well fitted inhibition curve with a large enough effect in the signal ratio in the repeat runs, not every such curve was filed as active; the % refers to the signal ratio). The procedure, abridged: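 CRE-bla HEK293T cells were plated 18 h at 37 °C/5% CO2, pinned with compound in DMSO, then stimulated with NKH477 at 0.25 uM final for 3 h. LiveBLAzer B/G FRET substrate was added and plates incubated 2 h at room temperature.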
The target of assay [15] is Beta-2 adrenergic receptor (Homo sapiens) (UniProt P07550). The assay can be described thus: Adrenergic beta2 receptor (ADRB2) small molecule antagonists, cell-based qHTS assay (AID 1963592). Further: series mostly up to about 92 µM; nearly all actives have a fitted effect of over 50% in size. Summed up:
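Cells (CHO, stable ADRB2 overexpression) incubated 18-20hr at 37C; compounds added from DMSO; agonist mix (1nM isoproterenol, 100uM IBMX, 25uM Ro-20-1724) added; 0.5hr RT; d2-cAMP and anti-cAMP-cryptate added; 1hr RT; 665/615 nm read.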

Assay [16] shares this target. The assay can be described thus: Adrenergic beta2 receptor (ADRB2) small molecule agonists, cell-based qHTS assay (AID 1963593).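 Further: CHO cells stably overexpressing human ADRB2.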 Summed up:
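CHO cells stably over-expressing ADRB2 were plated overnight at 37C, then dosed with compounds plus a stimulation mix containing 100uM IBMX and 25uM Ro-20-1724 for 0.5hr at room temperature. cAMP was measured by HTRF competition, 1hr.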

Assay [17] has as its target D(2) dopamine receptor (Homo sapiens) (UniProt P14416). The assay can be described thus: Dopamine D2 receptor (DRD2) small molecule agonists, cell-based qHTS assay (AID 1963594). Further: nearly all actives have a fitted effect of over 35% in size. The procedure, abridged: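 HEK293 cells stably expressing human DRD2, pre-treated with PDE inhibitor Ro20-1724 (0.1 mM final) and compound 10 min at room temperature, then stimulated with NKH477 (200nM […]) for 30 min. cAMP read by HTRF (665/620 nm).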

For assay [18] the target is unchanged. The assay can be described thus: Dopamine D2 receptor (DRD2) small molecule antagonists, cell-based qHTS assay (AID 1963595; active means well fitted inhibition curve with a large enough effect in the signal ratio in the repeat runs, with a control signal flat; the % refers to the signal ratio). The procedure, abridged:
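Antagonist mode in DRD2-HEK293 cells: after compound addition with 0.1 mM Ro20-1724, cells received quinpirole (12 nM) and NKH477 (200 nM) for 30 min at room temperature; HTRF cAMP read after 1 h detection.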

A short description of assay [19]: G protein-coupled receptor (GPCR) small molecule agonists, calcium flux assay: HEK293 wild type cell line counter screen (AID 1920065). The procedure, abridged:
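Cells were plated and cultured 18 h at 37 C/5% CO2, then loaded with calcium dye for 1 h at 37 C. Compounds in DMSO were pin-transferred in agonist mode, and fluorescence (Ex/Em 480/540) was read kinetically for 3 min at 1 s intervals.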

Assay [20] in a line: p53 small molecule agonists, cell-based qHTS assay with rat liver microsomes (AID 1963578). The procedure, abridged: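 Rat liver microsome activation: microsomes 0.5 mg/mL, NADPH 0.5 mg/mL final; p53RE-bla cells, 16 h 37 C; LiveBLAzer readout, 2 h RT dark.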

Chain of D(2) dopamine receptor (Homo sapiens) (P14416 whole entry, looked up): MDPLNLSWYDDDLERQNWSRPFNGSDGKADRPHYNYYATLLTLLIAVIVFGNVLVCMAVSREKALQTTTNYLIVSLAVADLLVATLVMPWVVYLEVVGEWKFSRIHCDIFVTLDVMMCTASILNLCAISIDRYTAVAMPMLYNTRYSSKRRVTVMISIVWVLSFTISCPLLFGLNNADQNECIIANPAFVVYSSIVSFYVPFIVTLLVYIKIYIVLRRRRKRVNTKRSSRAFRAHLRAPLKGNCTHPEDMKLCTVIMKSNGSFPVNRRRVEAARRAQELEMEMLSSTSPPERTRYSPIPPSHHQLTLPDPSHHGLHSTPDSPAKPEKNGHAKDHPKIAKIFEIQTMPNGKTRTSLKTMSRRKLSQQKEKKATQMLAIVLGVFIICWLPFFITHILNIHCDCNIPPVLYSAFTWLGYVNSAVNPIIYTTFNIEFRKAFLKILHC
Chain of Gonadotropin-releasing hormone receptor (Homo sapiens) (P30968 whole entry, looked up): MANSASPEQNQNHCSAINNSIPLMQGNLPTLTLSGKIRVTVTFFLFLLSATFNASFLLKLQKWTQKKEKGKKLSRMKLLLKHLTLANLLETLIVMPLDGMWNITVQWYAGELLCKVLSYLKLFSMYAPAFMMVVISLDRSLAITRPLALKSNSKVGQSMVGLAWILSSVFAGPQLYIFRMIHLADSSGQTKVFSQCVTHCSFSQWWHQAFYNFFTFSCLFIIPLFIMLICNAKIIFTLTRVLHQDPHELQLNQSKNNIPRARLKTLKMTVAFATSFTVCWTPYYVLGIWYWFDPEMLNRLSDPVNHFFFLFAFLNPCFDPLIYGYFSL
Chain of Beta-2 adrenergic receptor (Homo sapiens) (P07550 whole entry, looked up): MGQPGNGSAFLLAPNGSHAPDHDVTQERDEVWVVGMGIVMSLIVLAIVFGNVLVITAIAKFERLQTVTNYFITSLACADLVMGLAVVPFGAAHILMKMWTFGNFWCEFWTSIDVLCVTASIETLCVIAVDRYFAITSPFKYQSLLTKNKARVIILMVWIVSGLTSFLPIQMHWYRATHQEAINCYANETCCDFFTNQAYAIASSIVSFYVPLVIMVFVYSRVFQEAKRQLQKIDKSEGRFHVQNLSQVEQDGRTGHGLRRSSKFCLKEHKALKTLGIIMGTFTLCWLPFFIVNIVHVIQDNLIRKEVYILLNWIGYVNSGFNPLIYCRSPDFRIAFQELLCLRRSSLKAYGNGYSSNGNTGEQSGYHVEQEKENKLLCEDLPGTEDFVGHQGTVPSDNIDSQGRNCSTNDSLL
Chain of Muscarinic acetylcholine receptor M1 (Homo sapiens) (P11229 whole entry, looked up): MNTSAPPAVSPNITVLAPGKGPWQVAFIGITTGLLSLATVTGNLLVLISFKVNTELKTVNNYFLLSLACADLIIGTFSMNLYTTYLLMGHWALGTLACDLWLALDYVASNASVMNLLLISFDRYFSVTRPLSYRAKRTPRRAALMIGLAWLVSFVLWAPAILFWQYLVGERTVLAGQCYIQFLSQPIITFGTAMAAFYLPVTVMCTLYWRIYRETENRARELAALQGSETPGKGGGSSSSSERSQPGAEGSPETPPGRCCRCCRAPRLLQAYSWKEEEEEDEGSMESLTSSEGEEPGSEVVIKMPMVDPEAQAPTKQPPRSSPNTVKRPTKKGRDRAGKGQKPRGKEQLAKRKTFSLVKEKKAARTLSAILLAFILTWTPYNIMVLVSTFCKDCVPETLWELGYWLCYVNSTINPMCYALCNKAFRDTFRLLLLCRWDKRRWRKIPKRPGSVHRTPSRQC
Chain of 5-hydroxytryptamine receptor 2A (Homo sapiens) (P28223 whole entry, looked up): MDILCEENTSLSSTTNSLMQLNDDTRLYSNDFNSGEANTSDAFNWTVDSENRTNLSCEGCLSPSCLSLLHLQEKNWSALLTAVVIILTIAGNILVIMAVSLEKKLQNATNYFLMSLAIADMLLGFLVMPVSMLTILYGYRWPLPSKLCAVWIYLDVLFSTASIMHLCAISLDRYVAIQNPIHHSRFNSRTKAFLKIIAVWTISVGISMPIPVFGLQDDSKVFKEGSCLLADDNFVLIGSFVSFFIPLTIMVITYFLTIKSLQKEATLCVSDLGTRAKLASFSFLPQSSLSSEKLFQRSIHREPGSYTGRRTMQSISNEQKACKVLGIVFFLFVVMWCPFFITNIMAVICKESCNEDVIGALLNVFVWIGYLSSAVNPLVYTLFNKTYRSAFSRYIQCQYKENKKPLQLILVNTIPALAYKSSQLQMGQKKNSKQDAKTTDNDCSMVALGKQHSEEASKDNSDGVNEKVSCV

Regarding `O=C(O)c1ccc2c(c1)C(=O)OC2=O`, the Potency entry in assay [1], in assay [2], in assay [3], in assay [4], in assay [5] and in assay [6] was “inactive” in each case. Moreover, the Potency entry in [7], in [8], in [9], in assay [10], in [11] and in assay [12] was “inactive” in each case. In addition, the Potency entry in [13], in assay [14], in assay [15], in assay [16] and in assay [17] was “inactive” in each case.

`CC(O)CC(C)(C)O` (stereo not given): the Potency entry in [1], in [2], in [3], in [4], in assay [5] and in assay [7] was “inactive” throughout. Besides, the Potency result in [8], in assay [9], in [10], in [11], in assay [12] and in [14] was “inactive” throughout. Moreover, the Potency entry in assay [15], in assay [16], in [17] and in assay [18] was “inactive” throughout.

Consider `CCN(CC)C(=O)c1cccc(C)c1`, for which the Potency result in assay [1], in [2], in assay [3], in assay [5], in assay [6] and in [7] was “inactive” in each case. Also, the Potency entry in assay [10], in assay [11], in assay [12], in [13], in assay [14] and in assay [16] was “inactive” throughout. Moreover, the Potency result in assay [17] and in [18] was “inactive” throughout.

With `NS(=O)(=O)c1cc(C(=O)O)c(NCc2ccco2)cc1Cl`, the Potency result in assay [1], in [2], in assay [3], in assay [19], in assay [13] and in [14] was “inactive” throughout. Further, the Potency result in [15], in assay [16], in [17] and in [18] was “inactive” each time.

Consider `Cc1ccc(Cl)cc1`, for which the Potency result in assay [1], in assay [2], in assay [3], in [4], in [20] and in assay [5] was “inactive” each time. Also, the Potency result in assay [6], in [7], in assay [8], in assay [9], in assay [10] and in [11] was “inactive” each time. The Potency entry in assay [12], in [13], in assay [14], in assay [15], in assay [16] and in assay [17] was “inactive” throughout.

For the molecule `COc1cc2c(c(OC)c1OC)-c1ccc(OC)c(=O)cc1[C@@H](NC(C)=O)CC2`, the Potency entry in assay [1], in assay [3], in [19], in [14], in assay [16] and in [17] was “inactive” throughout. In addition, the Potency in [2] was 152 nM (active) and 217 nM (active) and 188 nM (active).

For `C[C@]12C[C@H](O)[C@H]3[C@@H](CCC4=CC(=O)CC[C@@]43C)[C@@H]1CC[C@@H]2C(=O)CO`, the Potency result in assay [1], in [2], in [3], in assay [4], in assay [20] and in assay [5] was “inactive” throughout. In addition, the Potency entry in assay [6], in assay [7], in assay [8], in [10], in assay [11] and in [12] was “inactive” each time. Besides, the Potency result in [16], in [17] and in assay [18] was “inactive” in each case.

As for `CCO[Si](CCC#N)(OCC)OCC`, the Potency result in assay [1], in [2], in assay [3], in assay [5], in [6] and in assay [7] was “inactive” in each case. Besides, the Potency entry in assay [9], in assay [10], in [11], in [12], in [13] and in assay [14] was “inactive” each time. The Potency result in [15], in assay [17] and in [18] was “inactive” in each case.

`CCOC(=O)C1OC1c1ccccc1` (stereo not given): the Potency result in assay [1], in [2], in assay [3], in assay [4], in assay [20] and in assay [5] was “inactive” in each case. Also, the Potency result in assay [6], in assay [7], in assay [8], in [9], in assay [10] and in [11] was “inactive” throughout. Also, the Potency result in assay [12], in assay [13], in assay [15], in [16], in [17] and in assay [18] was “inactive” in each case.
